# Source: PubChem BioAssay (National Center for Advancing Translational Sciences (NCATS))
# IP6K1 inh: Primary qHTS assay for small molecule inhibitors of Inositol hexaphosphate kinase 1 (IP6K1); IP6K1 kinase, ADP-Glo luminescence, 2 h; stronger effect = lower value; activity change, % (series mostly up to about 58 µM); 0.81% of 140,000 active; AID 1645851, 2021; in the data active = activity change below about -25%
# Target sequence (Q92551 whole entry, looked up): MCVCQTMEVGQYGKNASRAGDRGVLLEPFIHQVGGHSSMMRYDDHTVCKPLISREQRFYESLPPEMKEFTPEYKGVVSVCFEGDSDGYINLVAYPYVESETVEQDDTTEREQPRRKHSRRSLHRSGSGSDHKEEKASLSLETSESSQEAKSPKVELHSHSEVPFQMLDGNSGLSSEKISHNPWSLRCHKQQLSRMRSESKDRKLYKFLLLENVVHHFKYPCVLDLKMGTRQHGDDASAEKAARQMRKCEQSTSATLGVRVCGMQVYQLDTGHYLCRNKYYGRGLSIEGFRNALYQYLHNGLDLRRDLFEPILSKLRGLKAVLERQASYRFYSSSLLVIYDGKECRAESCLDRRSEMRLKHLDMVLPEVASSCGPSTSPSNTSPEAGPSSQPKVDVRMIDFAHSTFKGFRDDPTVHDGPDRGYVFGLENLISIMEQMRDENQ
#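 ADP-Glo luminescence measures ADP made by human IP6K1 during a 2 h RT reaction with ATP/IP6 (mix at 1.3 mM/130 uM); top library doses 57.5 and 19.1 uM final.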
# KDM5B inhibitor: Primary screen for KDM5B Histone Demethylases FDH-coupled qHTS; 2.6% of 220,000 active; Potency, µM (series often up to 57.7 µM), most hits filed as inhibitors; KDM5B demethylase, FDH-coupled NADH fluorescence (FDH is formaldehyde dehydrogenase); also: nearly all actives have a fitted effect of over 70% in size
#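 Inhibition is measured as reduced NADH fluorescence generation from FDH coupling to formaldehyde release. Truncated KDM5BΔAP at 200 nM final acts on H3K4me3 peptide (12.5 µM in substrate mix) in pH 7.5 HEPES buffer with Tween-20, 30 min, room temperature.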
# HEK293 viab: GF-AFC viability counterscreen for inhibitors of alpha-synuclein gene (SNCA) expression; HEK-293-SNCA-luc viability, GF-AFC fluorescence, 24 h; 0.12% of 150,000 active; AID 1671193, 2021; Potency, µM (highest dose often 57.1 µM), most hits filed as cytotoxic; also: nearly all actives have a fitted effect of over 30% in size
#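 Cytotoxicity counterscreen: after 24 h compound treatment of genome-edited SNCA-luciferase HEK-293 cells, live-cell protease substrate GF-AFC read by fluorescence after 30 min; activity scaled between DMSO (0%) and medium-only (-100%), curves Hill-fitted.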
# SNCA expr inhib: Primary qHTS assay for inhibitors of alpha-synuclein gene (SNCA) expression; HEK-293 SNCA-luciferase knock-in, luminescence, 24 h; 0.17% of 140,000 active; Potency, µM (series often up to 57.2 µM), hits mostly inhibitors; also: nearly all actives have a fitted effect of over 45% in size
# IP6K1 inh cnf: Confirmatory qHTS assay for small molecule inhibitors of Inositol hexaphosphate kinase 1 (IP6K1); shares compounds with IP6K1 inh; recombinant IP6K1 kinase, ADP-Glo luminescence, 2 h; Potency, µM (series often up to 49 µM), hits mostly inhibitors; 13% of 1,200 active; AID 1645852, 2021; also: nearly all actives have a fitted effect of over 65% in size
# A number is an active result; – = inactive; ? = inconclusive; · = no result given; [ ] = remark or other dose. Rows were chosen to be rich in hits. Some 2.8% of all compounds tested hit in one or more screens of this group. Unless noted, calls follow the shape of the dose curve; as a rule, active = well fitted curve in the direction sought with a large enough effect; inconclusive = small, poorly fitted or top-dose-only effect, or another doubt; inactive = no such curve, though single readings can be large; an effect the other way counts as inactive or inconclusive.
SMILES,IP6K1 inh,KDM5B inhibitor,HEK293 viab,SNCA expr inhib,IP6K1 inh cnf
O=C(c1cccc(OC(F)F)c1)N1CCC(NS(=O)(=O)c2cccs2)CC1,·,–,·,·,·
CC(C)C(=O)N1CC(=O)N(C2CCCCC2)CC(OCc2ccccc2)C1 (stereo not drawn),–,–,–,–,·
Cc1ccc(C(=O)NCc2nnc3ccc(-c4ccc(F)cc4)nn23)c(C)c1,–,?,–,–,·
C=C1CCC2C(C)(C)C(O)CCC2(C)C1CCC(C)CCO (stereo not drawn),-30,·,–,·,?
CC(C)(C)c1ccc(C(=O)Nc2ccc(C(O)[C@H]3COCC(=O)N3Cc3ccccn3)cc2)cc1 (stereo partly drawn),–,–,–,–,·
Cc1ccc(-c2c(C)nn3c2NC(=O)CCC3=O)cc1S(=O)(=O)NCc1ccc(F)cc1,·,–,·,·,·
O=C(Nc1ccc2oc(-c3ccccc3F)nc2c1)c1ccccc1Cl,-49.4,?,–,–,?
O=C(Nc1oc2ccccc2c(=O)c1-c1ccc(F)cc1)c1cccc([N+](=O)[O-])c1,·,–,·,·,·
C=Cc1cc(O)cc2nc(-c3ccc(O)c(F)c3)oc12,-28,·,–,·,?
O=C1NC2(CCN(CC3CCCCC3)CC2)COc2ccccc21,–,?,–,–,·
Cc1ccccc1CNC(=O)c1ccc(CN2C(=O)CCn3nccc32)cc1,·,–,·,·,·
CCC(=O)Nc1ccc(-c2csc(NC3CC3)n2)cc1,·,–,·,·,·
COc1cc(O)cc(/C=C/c2cccc(O)c2)c1,-45,·,–,·,?
COc1ccccc1-c1nccc2c(=O)cc(C3=CCOCC3)oc12,–,?,–,–,·
Cc1ccc(CN(C)C(=O)Cn2nc(C)c3ccccc3c2=O)c(C)c1,·,–,·,·,·
CC(=O)Nc1ccc(NC(=O)C(C)Br)cc1 (stereo not drawn),·,–,·,·,·
CCOc1ccc(CN(CCc2ccc3c(c2)OCO3)Cc2cc(OC)c(OC)cc2OC)cc1,-30,?,–,–,–
O=C1Nc2ccc(I)cc2/C1=C/c1cc(Br)c(O)c(Br)c1,·,·,–,–,2.9µM
COc1ccc(-c2nc(C)nc3c2CCN(CCC(C)C)CC3)cc1,–,?,–,–,·
CCN1/C(=C/C=C/c2sc3ccccc3[n+]2CC)Sc2ccccc21,-35.6,·,–[12.5 µM],–,?
Cc1ccc(-n2ncc(C(=O)N3CCN(c4ccc(Cl)cc4)CC3)c2C2CCN(C(=O)OC(C)(C)C)CC2)c(C)c1,-35,–,–,–,–
Cc1ccc2nc(-c3ccco3)c(Nc3ccc4c(c3)OCCO4)n2c1,-28,–,–,–,–
CCn1c2ccccc2c2cc(CN3CCN(Cc4ccccc4C)CC3)ccc21,-28.4,?,–,–,–
COc1ccc(C(CC(=O)N(C)C)c2ccccc2)cc1 (stereo not drawn),–,–,–,–,·
CCC/C=C/C(=O)O[C@H]1CC(C)(C)CC2[C@@]13[C@H](O)C[C@]1(C)[C@@]2(CCC2[C@@]4(C)CC[C@H](O[C@@H]5O[C@H](C(=O)O)[C@@H](O)[C@H](O[C@@H]6O[C@H](CO)[C@H](O)[C@H](O)[C@H]6O[C@@H]6O[C@@H](C)[C@H](O)[C@@H](O)[C@H]6O[C@@H]6OC[C@](O)(CO)[C@H]6O)[C@H]5O[C@@H]5O[C@H](CO)[C@H](O)[C@H](O)[C@H]5O)C(C)(C)C4CC[C@]21C)O[C@H]3O (stereo partly drawn),–,·,–[12.5 µM],·,·
SMILES,IP6K1 inh,KDM5B inhibitor,HEK293 viab,SNCA expr inhib,IP6K1 inh cnf
COc1cccc(-c2ccc3c(n2)CN(CC(=O)N2CCCC2)C(=O)CO3)c1,–,?,–,–,·
CCOC(=O)c1ccc(NC(=O)c2cc(=O)c3ccc(C)c(C)c3o2)cc1,-25.5,–,–,–,–
CCn1cc2c3c(cccc31)CN(C(=O)COc1ccc(F)cc1)CC2,–,?,–,–,·
CCc1ccccc1NC(=O)Nc1cccc(-c2ccc(N3CCOCC3)nn2)c1,-26,–,–,–,–
Cc1oc2c(c1C(=O)NC1CCN(C)CC1)CN(Cc1ccc(F)cc1)CC2,–,?,–,–,·
Cc1cccc(C(C)C)c1NC(=O)c1cc(F)c(F)cc1Cl,·,–,·,·,·
CC(=O)NO,-27.7,·,–,–,–
Cc1ccc2c(C(=O)NCc3ccc(F)c(Cl)c3)cc(NC(=O)C(C)C)cc2n1,–,?,–,–,·
CC(C(=O)NCC1CCCCC1)n1cnc2c1c(=O)n(C)c(=O)n2C (stereo not drawn),·,–,·,·,·
Cc1cc2cc(-c3c(C)noc3C)nc(NCc3cccc(F)c3)c2o1,–,–,–,?,·
Cc1nn(-c2ccccc2)c2c1C(C(C)C)N(C1CCCN(C(=O)c3ccc(Cl)nc3)C1)C2=O (stereo not drawn),–,·,·,·,·
CC(=O)Nc1cccc(-c2nnc(SCC(=O)c3cc([N+](=O)[O-])ccc3Cl)o2)c1,-31,?,?,–,?
CCc1cnc2c(c1SCCC(C)C)c(=O)n(C)c(=O)n2C,-28.2,–,–,–,–
O=C(Cc1ccc(NC(=O)N2CCSc3ncccc32)cc1)NCCc1ccccc1,-33,?,–,–,–
Cc1ccccc1NC(=O)CCn1nc(-c2ccccc2)c2ccccc2c1=O,-25,–,–,–,–
Cc1ccc(NC(=O)NCc2c(-n3cccc3)sc3c2CCCC3)c(Cl)c1,-27,–,–,–,–
CN1CCC2(C1)CN(Cc1ccccc1)c1ccc(C(=O)NC3CCCCC3)cc12 (stereo not drawn),–,?,–,–,·
COc1ccc(C(=O)N[C@@H]2CCC[C@@H]2C(=O)NCCc2ccccn2)cn1,–,–,?,–,·
O=C(CN1CCN(S(=O)(=O)Cc2ccccc2)CC1)Nc1cccc(Cl)c1,·,–,·,·,·
COC(=O)c1c(SC)nc2ccccc2c1OCc1ccccc1Cl,-26.1,–,–,–,–
CC1=C(C(=O)Nc2ccc(C)cc2C)C(c2ccc(C)cc2)NC(=S)N1 (stereo not drawn),·,–,·,·,·
CN[C@H](CC(C)C)C(=O)N[C@H]1C(=O)N[C@@H](CC(N)=O)C(=O)N[C@H]2C(=O)N[C@H]3C(=O)N[C@H](C(=O)N[C@H](C(=O)O)c4cc(O)cc(O)c4-c4cc3ccc4O)[C@H](O[C@H]3C[C@](C)(N)[C@@H](O)[C@H](C)O3)c3ccc(c(Cl)c3)Oc3cc2cc(c3O[C@@H]2O[C@H](CO)[C@@H](O)[C@H](O)[C@H]2O[C@H]2C[C@](C)(NCc3ccc(-c4ccc(Cl)cc4)cc3)[C@@H](O)[C@H](C)O2)Oc2ccc(cc2Cl)[C@H]1O,-32,·,–,·,?
C/C=C/C=C/C=C/C(=O)O[C@@H]1[C@@H](OC)C2=C(C(=O)N(C(C)C(=O)O)C2)[C@@]2(C)CCCC(C)(C)[C@H]12 (stereo partly drawn),–,·,–,·,–
COc1ccc(C)cc1NC(=O)CCc1ncc(-c2ccc(C)cc2)o1,·,–,·,·,·
Cc1ccc(-n2[nH]c(C)c(N=Nc3cccc(-c4cccc(C(=O)O)c4)c3O)c2=O)cc1C,-91.3,·,–,–,?
SMILES,IP6K1 inh,KDM5B inhibitor,HEK293 viab,SNCA expr inhib,IP6K1 inh cnf
CN(c1cc(=O)c2ccnc(-c3cccc(C(F)(F)F)c3)c2o1)C1CCOCC1,-34.4,28.2µM,–,–,?
COc1ccc(C(=O)Nc2ccc3oc(-c4ccc5ccccc5c4)nc3c2)cc1[N+](=O)[O-],·,–,·,·,·
C=CC(=O)Nc1cc(Nc2ncc(Cl)c(-c3c[nH]c4ccccc34)n2)c(OC)cc1N(C)CCN(C)C,-25.6,·,?,·,?
CN(C)[C@H]1CCCCN(C(=O)c2cnc3ccccn3c2=O)C1,-34,32µM,–,–,–
Cn1cnc2cc(-c3ccc(F)cc3)cc(C(=O)NCCc3cnc[nH]3)c21,-30.6,?,–,–,?
O=C(NCCO)c1cccc(-c2cc(Nc3ccc(OC(F)(F)F)cc3)ncn2)c1,–,·,–,·,·
